Molecules are shown by their SMILES.

What all share (details): concentration: 1 μM,replicates: in singlicate; n = 1
The test system of test [1] is FGFR1.
Test [2] deals with FGFR2.
In test [3] the test system is FGFR3.
In test [4] the test system is FGFR4.
Test [5] has as its system FGR.
In test [6] the test system is FLT1.
Test [7] concerns FLT3-autoinhibited.
Test [8] concerns FLT3.
Test [9] concerns FLT4.
Test [10] deals with FRK.
Test [11] concerns FYN.
Test [12] concerns GAK.
The test system of test [13] is T1, GCN2(Kin.Dom.2,S808G).
T1 construct: gene EIF2AK4

The test system of test [14] is GRK1.
The test system of test [15] is T2, GRK2.
T2 construct: gene ADRBK1

Test [16] has as its system T3, GRK3.
T3 construct: gene ADRBK2

In test [17] the test system is GRK4.
Test [18] concerns GRK7.
Test [19] deals with GSK3A.
The test system of test [20] is GSK3B.
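Also: KINOMEscan kinase panel screen.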

With `O=C(NCCCN1CCOC1=O)c1cnc(NCc2cc(Cl)ccc2Cl)nc1NC1CCCC1`, the “%Inh” value was found to be 10% in test [1]; 24% in [2]; 19% in test [3]; 13% in test [4]; 29% in test [5]; 6% in test [6]. Further, the “%Inh” value in test [7] came out at 0%; in [8] it was 21%; in test [9], 5%; in test [10], 18%; in [11], 12%; in test [12], 4%. Moreover, the “%Inh” value worked out at 29% in [13]; 22% in test [14]; 0% in test [15]; 0% in test [16]; 2% in test [17]; 0% in test [18]. Moreover, the “%Inh” value in test [19] was found to be 10%; in [20] it was 0%.

With `Cl.Cl.NC[C@H](CC1CCCCC1)NC(=O)c1cc(Br)c(-c2ccnc3[nH]ccc23)s1` [GSK1581427], the “%Inh” value in test [1] is listed as 35%; in [2], 18%; in [3] it was 13%; in test [4], 16%; in test [5] it was 33%; in [6] it was 39%. For the same compound, the “%Inh” value in test [7] was determined as 8%; in test [8], 68%; in test [9], 22%; in [10], 19%; in [11], 25%; in test [12], 71%. Further, the “%Inh” value in test [13] is on record as 0%; in test [14], 90.2%; in [15], 0%; in test [16], 44%; in test [17], 88%; in [18], 90%. The results for the “%Inh” value in [19] and in [20] were 0% and 13%, respectively.

Consider `C[C@H]1Oc2cc(cnc2N)-c2c(nn(C)c2C#N)CN(C)C(=O)c2ccc(F)cc21`, for which the “%Inh” value in test [1] was 12%; in test [2], 26%; in test [3], 0%; in test [4], 0%; in test [5] it was 33%; in test [6] it was 0%. Further, the “%Inh” value in [7] came out at 0%; in test [8], 26%; in test [9] it was 0%; in test [10], 92%; in [11], 19%; in test [12] it was 25%. Besides, the “%Inh” value turned out to be 0% in test [13]; 95.8% in [14]; 2% in [15]; 0% in [16]; 0% in test [17]; 94.3% in [18]. The “%Inh” value was 21% in [19] and 0% in test [20].

As for `Cc1n[nH]c2ccc(-c3cc(OC[C@@H](N)Cc4ccccc4)cnc3-c3ccoc3)cc12.O=C(O)C(F)(F)F.O=C(O)C(F)(F)F` [GSK507358], the “%Inh” value in test [1] came to 0%; in test [2], 0%; in [3] it was 0%; in [4] it was 0%; in [5] it was 45%; in [6], 2%. Also, the “%Inh” value in test [7] amounted to 0%; in [8], 0%; in [9], 5%; in [10], 0%; in [11] it was 12%; in [12] it was 82%. The “%Inh” value in test [13] was 0%; in test [14], 0%; in [15] it was 0%; in [16] it was 21%; in test [17] it was 34%; in test [18], 0%. In addition, the “%Inh” value is listed as 80% in test [19] and 49% in test [20].

As to `CN(C)CC(O)COc1ccc(Nc2nccc(-c3cnn4nc(N5CCOCC5)ccc34)n2)cc1` (stereo not drawn) [GW767488], the “%Inh” value came out at 2% in [1]; 6% in test [2]; 3% in test [3]; 1% in test [4]; 93.5% in test [5]; 11% in [6]. In addition, the “%Inh” value came out at 40% in test [7]; 58% in test [8]; 24% in test [9]; 0% in [10]; 15% in test [11]; 75% in [12]. Also, the “%Inh” value was determined as 56% in [13]; 23% in test [14]; 0% in test [15]; 0% in test [16]; 81% in test [17]; 37% in test [18]. The “%Inh” value in test [19] turned out to be 4%; in [20] it was 61%.

In the case of `Cc1occc1-c1nc(N)c(OC[C@@H](N)Cc2c[nH]c3ccccc23)cc1-c1cc2c(C)n[nH]c2cn1` [GSK1660450], the “%Inh” value was found to be 49% in test [1]; 4% in test [2]; 0% in test [3]; 0% in [4]; 91.6% in test [5]; 31% in [6]. The “%Inh” value in [7] worked out at 0%; in test [8], 0%; in [9] it was 25%; in test [10], 75%; in test [11], 87%; in test [12], 87%. Moreover, the “%Inh” value was 0% in test [13]; 74% in test [14]; 0% in test [15]; 0% in test [16]; 49% in [17]; 87% in test [18]. For the same compound, the “%Inh” value in [19] worked out at 95.7%; in [20], 97.9%.

With `Cl.Oc1cc(-c2nc(-c3ccccc3)[nH]c2-c2ccncc2)ccc1Cl` [SB-386023], the “%Inh” value in [1] is given as 6%; in test [2] it was 2%; in [3], 0%; in test [4], 0%; in [5] it was 56%; in test [6] it was 2%. Moreover, the “%Inh” value in [7] worked out at 0%; in test [8], 12%; in test [9] it was 8%; in test [10] it was 73%; in [11] it was 40%; in [12], 43%. Moreover, the “%Inh” value in test [13] worked out at 20%; in test [14], 2%; in test [15] it was 0%; in test [16], 0%; in [17], 20%; in test [18] it was 7%. The “%Inh” value in [19] is recorded as 17%; in test [20], 40%.

Turning to `CCn1c(-c2nonc2N)nc2c(C#CC(C)(C)O)nc(OCCN)cc21.Cl.Cl` [GSK902056], the “%Inh” value in [1] is reported as 0%; in test [2], 100%; in test [3], 7%; in test [4] it was 0%; in test [5], 30%; in test [6], 16%. The “%Inh” value was found to be 0% in test [7]; 0% in test [8]; 0% in test [9]; 6% in test [10]; 0% in test [11]; 9% in test [12]. In addition, the “%Inh” value stood at 9% in [13]; 19% in [14]; 0% in test [15]; 39% in test [16]; 14% in test [17]; 0% in test [18]. The “%Inh” value in [19] turned out to be 63%; in test [20], 36%.

As for `Cc1ccc(-n2nc(C(C)(C)C)cc2NC(=O)Nc2ccc(OCCN3CCOCC3)c3ccccc23)cc1` [GW839464], the “%Inh” value is reported as 2% in [2]; 0% in [3]; 0% in [4]; 67% in [6]; 0% in [7]; 29% in test [8]. The “%Inh” value in test [9] came out at 58%; in test [10], 48%; in test [11], 0%; in test [12], 0%; in test [13], 0%; in [14], 0%. In addition, the “%Inh” value in [15] is listed as 5%; in [16] it was 0%; in test [17] it was 16%; in [18], 0%; in test [19], 29%; in [20], 0%.

On to `Nc1nc(Nc2ccccc2)cc(-c2ccc3c(N)n[nH]c3c2)n1` [GSK2225749], for which the “%Inh” value in test [1] is listed as 17%; in test [2], 10%; in test [3] it was 18%; in test [4], 0%; in [5] it was 0%; in test [6], 10%. Also, the “%Inh” value in test [7] is 19%; in test [8] it was 2%; in test [9] it was 9%; in test [10], 0%; in test [11], 12%; in [12] it was 63%. Also, the “%Inh” value in [13] was found to be 0%; in test [14], 0%; in test [15] it was 74%; in test [16] it was 0%; in [17], 73%; in test [18], 0%. The “%Inh” value in test [19] and in test [20] was 0% throughout.

Values taken from paper PMC5540273 (PLoS ONE, 2017).
